# Bioassay records (PubChem)
# The sample as a whole holds a higher share of hits than the screen did.
# 12-LOX inh = Primary qHTS assay for inhibitors of human arachidonate 12S-lipoxygenase (ALOX12): Round 2; Polyunsaturated fatty acid lipoxygenase ALOX12 (Homo sapiens), P18054; purified 12hLO, xylenol orange hydroperoxide absorbance; Potency, µM (series often up to 108 µM), hits mostly inhibitors; 1.1% of 580,000 active; AID 1671190, 2021
# Target sequence (P18054 whole entry, looked up): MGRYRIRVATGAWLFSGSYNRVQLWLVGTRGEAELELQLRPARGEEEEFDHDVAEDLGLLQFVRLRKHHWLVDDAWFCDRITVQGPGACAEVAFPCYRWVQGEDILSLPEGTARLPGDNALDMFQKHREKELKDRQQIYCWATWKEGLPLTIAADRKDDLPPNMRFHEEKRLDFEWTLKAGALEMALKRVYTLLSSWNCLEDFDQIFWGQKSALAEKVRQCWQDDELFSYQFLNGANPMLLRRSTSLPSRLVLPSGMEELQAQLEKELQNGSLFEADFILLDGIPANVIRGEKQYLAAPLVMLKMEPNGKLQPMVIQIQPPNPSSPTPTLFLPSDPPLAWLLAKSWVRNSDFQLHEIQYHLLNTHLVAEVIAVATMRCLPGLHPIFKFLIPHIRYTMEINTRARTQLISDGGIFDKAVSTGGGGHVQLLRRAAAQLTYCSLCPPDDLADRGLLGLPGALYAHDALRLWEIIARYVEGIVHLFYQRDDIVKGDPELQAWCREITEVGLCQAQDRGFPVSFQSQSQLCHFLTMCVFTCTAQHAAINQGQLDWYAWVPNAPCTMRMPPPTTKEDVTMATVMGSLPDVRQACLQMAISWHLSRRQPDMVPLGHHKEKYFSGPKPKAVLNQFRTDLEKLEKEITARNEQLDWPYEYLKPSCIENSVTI
#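 Purified human 12hLO (150 nM final) in 25 mM Hepes, 0.01% Triton X-100, pH 7.0 was preincubated 15 min at room temperature with compound. Then 40 uM arachidonic acid was added, 30 min. Hydroperoxide was read by Fe-XO absorbance ratio 573/405 nm.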
# IL-1B inflam inh = qHTS for Inhibitors of Inflammasome Signaling: IL-1-beta AlphaLISA Primary Screen | THP-1 LPS/ATP IL-1B secretion, AlphaLISA, 16 h; hits give low values | activity change, % at 57.5 µM | 4.7% of 360,000 active | AID 743279, 2014; in the data active = activity change below about -50%; inconclusive = mostly about -30% to -49%
#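 Secreted IL-1B measured by AlphaLISA bead assay after 16 h compound exposure of THP-1 cells; compounds (final up to 57.5 uM) added 1 h before LPS (250 ng/mL) and ATP (1.25 mM) stimulation; lower signal means less secretion.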
# HT1080 IDH1KD tx = qHTS for induction of synthetic lethality in tumor cells producing 2HG: qHTS for the HT-1080-IDH1KD cell line; HT-1080 IDH1 knockdown viability, ATP luminescence, 48 h; Potency, µM (series often up to 46.1 µM), most hits filed as cytotoxic; 2% of 360,000 active
#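 After a 2 h attachment period, IDH1KD HT-1080 cells took pin-transferred compound for 48 h at 37 °C; ATP-based luminescence after 10 min room-temperature reagent incubation reported viability.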
# DT40 TDP1 CPT = qHTS for Inhibitors of human tyrosyl-DNA phosphodiesterase 1 (TDP1): qHTS in cells in presence of CPT. chicken DT40 Tdp1-/-;hTDP1 cells + 20 nM CPT, ATP luminescence, 48 h. Potency, µM (series often up to 46.2 µM), actives largely listed as inhibitors. 12% of 420,000 active; note: nearly all actives have a fitted effect of over 55% in size
#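 Cell growth measured by CellTiter-Glo luminescence after a minimum 48 h, 37 C compound exposure with 20 nM CPT in Tdp1-knockout DT40 cells stably expressing hTDP1, seeded 400/well; qHTS titration format.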
# DT40 TDP1 no CPT = qHTS for Inhibitors of human tyrosyl-DNA phosphodiesterase 1 (TDP1): qHTS in cells in absence of CPT; DT40 Tdp1-/- hTDP1 cells, no CPT, ATP luminescence, 48 h; Potency, µM (series often up to 46.2 µM), actives largely listed as inhibitors; 15% of 420,000 active; note: nearly all actives have a fitted effect of over 55% in size
#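 Chicken DT40 Tdp1-/- cells stably complemented with human TDP1 were seeded at 400 cells/well with DMSO in place of 20 nM camptothecin. After compound pinning, cells grew at least 48 hr at 37 °C; viability read by CellTiter-Glo luminescence.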
# HT1080-NT tox = qHTS for induction of synthetic lethality in tumor cells producing 2HG: qHTS for the HT-1080-NT fibrosarcoma cell line. HT-1080-NT fibrosarcoma viability, CellTiter-Glo ATP luminescence, 48 h. Potency, µM (series often up to 46.1 µM), usual class: cytotoxic. 1.6% of 360,000 active. AID 686970, 2013;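 note: NT is the 2HG producing partner of a matched IDH1 knockdown line; nearly all actives have a fitted effect of over 55% in size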
#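 Luminescent CellTiter-Glo readout after 48 hours of compound exposure at 37 degrees C defined viability of HT-1080-NT cells. Activity was normalized to DMSO wells and cell-free media wells; concentration-response curves were fitted and assigned curve classes.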
# Numbers stand for hits; – = inactive; ? = inconclusive; · = not tested or not shown; ! = not active in a repeat; [ ] = remark or other dose. Unless noted, calls come from the whole dose curve; as a rule, active = well fitted curve in the direction sought with a large enough effect; inconclusive = small, poorly fitted or top-dose-only effect, or another doubt; inactive = no such curve, though single readings can be large; an effect the other way counts as inactive or inconclusive.
SMILES,12-LOX inh,IL-1B inflam inh,HT1080 IDH1KD tx,DT40 TDP1 CPT,DT40 TDP1 no CPT,HT1080-NT tox
Cc1ccsc1CN(C(=O)c1oc2ccc(F)cc2c1C)C1CCS(=O)(=O)C1 (stereo not given),–,·,·,11.6µM,7.31µM,·
CCOc1cc(/C=N/NC(=O)c2ccccc2OCc2ccc(F)cc2)ccc1O,–,–,–,?,13µM,–
COCc1nc(C2CC(Nc3ccnc4cc(Cl)ccc34)C2)cc(=O)[nH]1 (stereo not given),–,·,·,·,·,·
CSc1nsc(SC)c1C(=O)N1CCN(S(=O)(=O)c2ccc(C)cc2)C1C(C)C (stereo not given),–,–,–,?,?,?
CN1CCN(S(=O)(=O)c2cccc(C(=O)Nc3ccccc3N3CCCC3)c2)CC1,–,–,–,–,–,–
COc1ccc(S(=O)(=O)N2CCn3cccc3C2c2ccc(C)cc2)cc1C (stereo not given),–,·,·,·,·,·
COc1cccc(C(=O)NCCCNc2nc3cc(C)cc(C)c3cc2C#N)c1,–,–,–,?,25.9µM,–
CNC(=O)c1ccc(CN(C)C(=O)/C=C/c2ccc(S(=O)(=O)N3CCCCCC3)cc2)cc1,–,–,–,23.1µM,23.1µM,–
C=C(C)CNC(=S)N/N=C/c1ccco1,–,–,–,18µM,5.2µM,–
COc1cccc(NC(=O)C(=O)c2cn(CC(=O)N3CCCC3)c3ccccc23)c1,–,?,–,?,?,–
CC1(c2ccccc2)CC(C)(C)N(C(=O)c2ccccc2Cl)c2ccccc21 (stereo not given),–,·,·,6.5µM,5.2µM,·
COc1ccc(C)cc1N(C(=O)c1ccco1)C(C(=O)NC1CCCC1)c1ccc(N2CCOCC2)cc1 (stereo not given),–,-58.5,–,–,9.2µM,–
COc1cccc(CN2CCN(c3ccc(F)cc3)C2=O)c1,–,-51,–,–,?,–
CC1=C(/C=C/C(C)=C/C=C/C(C)=C/CO)C(C)(C)CCC1,–,–,?,?,20.6µM!,–
Cc1ccc(Cn2ncc3c(N4CCN(C)CC4)ncnc32)cc1,–,–,–,?,10µM,–
Cc1cc(C)cc(N=Cc2ccc([N+](=O)[O-])s2)c1,–,-104,21µM,2.6µM,2.6µM,?
CCn1cc(C(=O)O)c(=O)c2cc(F)c(N3CCN(C(=S)NC(=O)c4ccccc4Cl)CC3)cc21,–,–,–,?,?,–
CCC1CCCCN1C(=O)c1c[nH]c2ccc(S(=O)(=O)Nc3cccc(OC)c3)cc2c1=O (stereo not given),?,·,·,–,–,·
Cc1ccc(Cc2c(C)nc3c(-c4ccccc4)c(C)[nH]n3c2=O)cc1,–,·,·,6.5µM,4.6µM,·
COc1ccc(C2(c3ccc(OC)cc3)NC(=O)NC2=O)cc1,?,–,–,–,–,–
NC(=O)c1nc(N2CCOCC2)nc(N2CCOCC2)n1,–,–,–,14µM,14µM,–
Cc1ccc(C)c(N2CCN(C(=O)C3CCN(C(=O)c4cc5sccc5n4C)CC3)CC2)c1,–,·,·,9.2µM,8.2µM,·
CCCCCC(=O)Nc1cc(S(=O)(=O)N2CCOCC2)ccc1Oc1ccc(OCC)cc1,–,–,–,?,?,–
COc1cc(Cn2c3ccc(NC(=O)CCc4ccccc4)cc3c(=O)n2C)ccc1F,?,–,?,6.5µM,2.9µM,?
O=C(Nc1nc2c(s1)CCCC2)C1COc2ccccc2O1 (stereo not given),–,?,–,?,?,–
SMILES,12-LOX inh,IL-1B inflam inh,HT1080 IDH1KD tx,DT40 TDP1 CPT,DT40 TDP1 no CPT,HT1080-NT tox
COc1ccc(C(=O)NC2CCN(C(=O)NCc3ccccc3)CC2)cc1,–,–,–,–,–,–
CC1Cc2ccccc2N1c1ncnc2nc[nH]c12 (stereo not given),·,–,–,?,23µM,–
CCN(CCNC(=O)C1CCCN(S(=O)(=O)CC)C1)c1ccccc1 (stereo not given),–,–,–,–,–,–
CCS(=O)(=O)NCCc1csc2nc(-c3ccc(C)cc3)nn12,–,·,·,16µM,?,·
CC(=O)N1c2ccccc2CC1C(=O)NCc1cccc(Cl)c1 (stereo not given),–,·,·,?,–,·
CCOC(=O)c1cc2c(ccn2C)n1CC(=O)Nc1ccc(F)cc1,–,–,–,23µM,–,–
CCOc1ccccc1N1CC(c2nc3ccccc3n2CCCOc2ccc(OC)cc2)CC1=O (stereo not given),–,·,·,–,–,·
CCC(C)(C)C(=O)Nc1ncc(S(=O)(=O)c2ccc([N+](=O)[O-])cc2)s1,?,–,–,?,?,–
COc1ccc(S(=O)(=O)Nc2ccc3c(c2)OCCO3)cc1Cl,–,–,–,23.1µM,?,–
CCOC(=O)CNC(=O)NCc1cccn1Cc1cc(C)ccc1C,–,·,·,·,·,·
CCCSc1nnc(-c2cnn(-c3ccccc3)c2-n2cccc2)n1C,?,–,–,18µM,15µM,–
CC(C)NC1CCC(Nc2ccnc3cc(Cl)ccc23)CC1 (stereo not given),?,-93,?,6.5µM,9.2µM,–
COC(=O)c1ccc(C23CC4(C2)[C@H](CN(Cc2ccc(C(F)(F)F)cc2)[C@@H]4c2ccccc2)C3c2ccccc2)cc1 (stereo not given in full),·,–,–,7.3µM,4.1µM,–
O=C(Nc1cccc(NC(=O)c2cccc(Cl)c2)c1)c1cccnc1,–,–,–,?,?,–
CCc1cccc(OCC(=O)c2ccc3c(c2)N(CCCC(=O)NCC2CC2)C(=O)CO3)c1,–,·,·,·,·,·
CC(=O)c1cn(CC(=O)N(C)Cc2ccccc2)c2ccccc12,–,·,·,·,·,·
Cc1cc(NC(=O)CSc2nc(C(C)C)nc3sc(C)c(C)c23)no1,–,–,–,–,–,–
CCCCN1C(=O)C(CC(=O)NC(c2ccccc2)c2ccccc2)CC(C(=O)N(C)C)=C1C (stereo not given),–,–,–,–,–,–
O=C(c1cccs1)N(CC1CCCO1)c1nc(-c2ccccc2)cs1 (stereo not given),–,–,–,21µM,?,–
Cc1csc(NC(=O)c2ccccc2O)n1,–,–,–,–,–,–
Cc1ccc(-n2c(C3CCN(C(=O)c4ccc(F)cc4)CC3)n[nH]c2=O)cc1,–,·,·,·,·,·
Cc1cccc(NC(=O)c2nc[nH]c2C(=O)NCCCCCCNC(=O)c2[nH]cnc2C(=O)Nc2cccc(C)c2)c1,–,–,–,12µM,23µM,–
CCCNC(=O)N1CCCC(c2nc(CCOc3cccc(C)c3)no2)C1 (stereo not given),–,·,·,·,·,·
